Laboratory results: the supplement of paper PMC11150407
About 45 (2%) of roughly 3,000 compounds showed an effect of 50% or more. This excerpt belongs to a sample that is enriched for strong results.

These compounds were tested on MOLM1 and UCSD/AML1 (averaged) (assay: cell viability relative to DMSO control (POC); higher = less growth inhibition). Details: 1 µM; 72 h.
Procedure: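 Primary viability screen in the 3q26 EVI1-high AML cell lines MOLM1 and UCSD/AML1, compounds at 1 uM for 72 h. ATP CellTiter-Glo read-out given as percent viable over DMSO control (POC), averaged over duplicates. This mapping covers the TimTec NDL-3000 natural derivative library, whose compounds are identified by TimTec catalogue codes (ST...).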

Question: With COc1ccc(/C=C/C(=O)N2CCc3c([nH]c4ccccc34)C2c2ccc(OC)cc2)cc1 (stereo unspecified) as the compound, how does the cell viability read?
Answer: 90.2%

Question: How did the cell viability turn out when O=C(Nc1c(C(=O)Nc2ccccc2)c2ccccc2n(Cc2ccc(F)cc2)c1=O)c1ccccc1 was run?
Answer: 94.1%

Question: Which cell viability does the source give for Cc1ncnc2nc[nH]c12 here?
Answer: 3.11%

Question: With Cc1cc2c(C(C)C)c(O)c(O)c(/C=N/N3CCN(C)CC3)c2c(O)c1-c1c(C)cc2c(C(C)C)c(O)c(O)c(/C=N/N3CCN(C)CC3)c2c1O as the compound, how does the cell viability read?
Answer: 4.5%

Question: COc1cc(C(=O)Nc2ccc(C(=O)c3cccs3)cc2)cc(OC)c1OC was tested. Which cell viability did it give?
Answer: 99.7%

Question: For COc1cc(C(=O)NC(C(=O)O)C(C)C)cc(OC)c1OC (stereo unspecified), which cell viability is on record?
Answer: 103%

Question: How did the cell viability turn out when CCOC(=O)CCc1n[nH]c(=O)[nH]c1=O was run?
Answer: 88.1%

Question: Which cell viability does the source give for O=C(O)/C=C/c1c(Cl)cccc1Cl here?
Answer: 94.6%

Question: How did the cell viability turn out when COc1ccc(C(=O)N2CCN(Cc3cc(=O)oc4cc(C)ccc34)CC2)c(OC)c1 was run?
Answer: 93%

Question: Which cell viability does the source give for CCOC(=O)CCc1ccc2c(c1)NC(=O)CC2 here?
Answer: 91.8%

Question: For COc1ccc(/C=C/C(=O)c2ccccc2)cc1COc1ccc(Cl)cc1, which cell viability is on record?
Answer: 106%

Question: How did the cell viability turn out when COc1ccc(NC(=O)CSc2nc3c(=O)[nH]cnc3n2-c2ccc(C)cc2)c(OC)c1 was run?
Answer: 102%

Question: With CCOC(=O)N1CCc2[nH]c3ccc(C)cc3c2C1 as the compound, how does the cell viability read?
Answer: 42.4%

Question: For CCc1ccc(-c2cc(-c3cc(OC)c(OC)c(OC)c3)[nH]c(=O)c2C#N)cc1, which cell viability is on record?
Answer: 96.9%

Question: Which cell viability does the source give for CCOC(=O)/C=C1\NC(C)(C)Cc2cc3c(cc21)OCCO3 here?
Answer: 89.5%

Question: O=C(N/N=C/c1cc(N=Nc2cccc(C(F)(F)F)c2)ccc1O)c1ccc2c(c1)OCO2 was tested. Which cell viability did it give?
Answer: 21.3%

Question: For CN1CCN(Cc2c(O)ccc3cc(-c4nc5ccccc5s4)c(=O)oc23)CC1, which cell viability is on record?
Answer: 101%

Question: With COc1ccc2oc(C(Cl)(Cl)Cl)cc(=O)c2c1 as the compound, how does the cell viability read?
Answer: 3.78%

Question: CC1(C(=O)O)CCC2(C)CCC3(C)C(=CC(=O)C4C5(C)CCC(OC6OC(C(=O)O)C(O)C(O)C6OC6OC(C(=O)O)C(O)C(O)C6O)CC5CCC43C)C2C1.CC1(C(=O)O)CCC2(C)CCC3(C)C(=CC(=O)C4C5(C)CCC(OC6OC(C(=O)O)C(O)C(O)C6OC6OC(C(=O)O)C(O)C(O)C6O)CC5CCC43C)C2C1.CC1(C(=O)O)CCC2(C)CCC3(C)C(=CC(=O)C4C5(C)CCC(OC6OC(C(=O)O)C(O)C(O)C6OC6OC(C(=O)O)C(O)C(O)C6O)CC5CCC43C)C2C1.[Fe] (stereo unspecified) was tested. Which cell viability did it give?
Answer: 91.5%

Question: With O=c1cc(-c2ccc(Br)cc2)oc2ccc(Cl)cc12 as the compound, how does the cell viability read?
Answer: 96%

Question: For Cc1ccc2c(C)cc(=O)[nH]c2c1C, which cell viability is on record?
Answer: 109%

Question: For COc1ccc2[nH]cc(CCNC(=O)c3nn(-c4ccccc4)nc3C)c2c1, which cell viability is on record?
Answer: 107%

Question: With COc1ccccc1CNC(=O)c1cc(OC)c(OC)c(OC)c1 as the compound, how does the cell viability read?
Answer: 100%

Question: For COc1cc(OC)cc(C(=O)Nc2cc(OC)cc(S(=O)(=O)c3ccc(Cl)cc3)c2)c1, which cell viability is on record?
Answer: 92.8%

Question: With COc1ccc(/C=C2\Oc3ccc(Br)cc3C2=O)cc1 as the compound, how does the cell viability read?
Answer: 97.7%

Question: Which cell viability does the source give for O=C(N/N=C\c1cc(Br)cc(Br)c1OC(=O)c1cccc(F)c1)c1ccc2c(c1)OCO2 here?
Answer: 64.1%

Question: With COc1ccc2c(O)c([N+](=O)[O-])c(=O)oc2c1 as the compound, how does the cell viability read?
Answer: 105%

Question: Which cell viability does the source give for O=c1cc(-c2ccccc2Br)oc2ccc(Cl)cc12 here?
Answer: 110%

Question: How did the cell viability turn out when Cc1ccc2c(CN3CCN(Cc4ccc(Cl)cc4)CC3)cc(=O)oc2c1 was run?
Answer: 96.2%

Question: For CCCCCCOC(=O)c1ccccc1NC(=O)c1c(O)c2ccccc2[nH]c1=O, which cell viability is on record?
Answer: 97.5%

Question: With COc1ccc(C2c3[nH]c4ccccc4c3CCN2C(=O)/C=C/c2cc(OC)c(OC)c(OC)c2)cc1 (stereo unspecified) as the compound, how does the cell viability read?
Answer: 32.6%

Question: For CC(=O)c1nc2ccccc2n1CC(=O)NCCOc1ccccc1, which cell viability is on record?
Answer: 98.2%

Question: Which cell viability does the source give for COc1cc(C(=O)Nc2ccccc2C(=O)Nc2ccccc2)cc(OC)c1OC here?
Answer: 36%

Question: Cc1ccccc1-c1cc(=O)c2cc(Br)ccc2o1 was tested. Which cell viability did it give?
Answer: 106%

Question: COc1ccc2c(=O)cc(C(Cl)(Cl)Cl)oc2c1 was tested. Which cell viability did it give?
Answer: 5.13%

Question: How did the cell viability turn out when Cc1ccc(-n2c(SCc3cccc(Cl)c3)nc3c(=O)[nH]cnc32)cc1 was run?
Answer: 114%

Question: COc1cc(C(=O)CCNc2ccc(F)cc2)cc(OC)c1OC was tested. Which cell viability did it give?
Answer: 78.3%

Question: With COc1ccc(C(=O)/C=C2\C(=O)Nc3ccccc32)cc1OC as the compound, how does the cell viability read?
Answer: 52.3%

Question: For COc1ccccc1NC(=O)c1ccc2c(c1)OCO2, which cell viability is on record?
Answer: 94.7%

Question: For O=C(CCNc1cccc(Cl)c1)c1cc2ccccc2oc1=O, which cell viability is on record?
Answer: 115%

Question: With O=C(CSc1nc2c(=O)[nH]cnc2n1-c1ccccc1)NC1CCCC1 as the compound, how does the cell viability read?
Answer: 91.7%

Question: COc1ccc(C(=O)Nc2ccc3ncn(C)c3c2)cc1OC was tested. Which cell viability did it give?
Answer: 101%

Question: How did the cell viability turn out when CC(C)c1ccc(NC(=O)Cn2c(=O)cc(C(=O)N3CCc4ccccc4C3)c3ccccc32)cc1 was run?
Answer: 97.1%

Question: Which cell viability does the source give for CCOC(=O)N1CCc2[nH]c3ccc(Cl)cc3c2C1 here?
Answer: 89.6%

Question: COc1cc(C(=O)NC2Cc3ccccc3NC2=O)cc(OC)c1OC (stereo unspecified) was tested. Which cell viability did it give?
Answer: 109%

Question: Which cell viability does the source give for COc1cc(O)c(C(=O)/C=C/c2ccco2)c(OC)c1 here?
Answer: 112%
